Values joined by “and” are separate entries in the source; they are usually repeats but may differ in a detail not shown here. Equal entries are not always repeated. Out of some 5,500 compounds screened, about 2,000 (36%) were called active. Not shown: some 18% with an inconclusive outcome. No stated cut-off is given here; in the data, active means normalized growth mostly below about 0.91 (no sharp cut-off); inconclusive means no clear call, values can overlap the other calls; inactive means mostly above about 0.92. The list shows a part of the results.
Experiment: chemical genetic growth profiling, strain panel (AID 1159580);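 further: tested at 20 µM; growth read once vehicle control cultures reached saturation at 30 °C; 1 = growth at the plate median or of vehicle wells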
Conditions: growth OD

Measured: normalized growth

NC(=O)c1cnccn1
inactive: S. cerevisiae deletion strains, locus YJR075W, strain HOC1, stronger effect = lower value 1.03 | S. cerevisiae deletion strains, locus YKL009W, strain mrt4, stronger effect = lower value 1.02 | S. cerevisiae deletion strains, locus YKL068W, stronger effect = lower value 1 | S. cerevisiae deletion strains, locus YKL085W, strain MDH1 (second series), stronger effect = lower value 1.01 | S. cerevisiae deletion strains, locus YKL085W, strain MDH1, stronger effect = lower value 1.01 | S. cerevisiae deletion strains, locus YKL160W, strain elf1, stronger effect = lower value 0.967 | S. cerevisiae deletion strains, locus YKL190W, strain CNB1, stronger effect = lower value 1.01 | S. cerevisiae deletion strains, locus YKR001C, strain vps1, stronger effect = lower value 0.999 | S. cerevisiae deletion strains, locus YKR026C, strain gcn3, stronger effect = lower value 0.992 | S. cerevisiae deletion strains, locus YKR091W, strain srl3, stronger effect = lower value 0.99 | S. cerevisiae deletion strains, locus YLL001W, strain dnm1, stronger effect = lower value 0.955 | S. cerevisiae deletion strains, locus YLL026W, stronger effect = lower value 0.979 | S. cerevisiae deletion strains, locus YLL041C, strain sdh2, stronger effect = lower value 0.993 | S. cerevisiae deletion strains, locus YLR027C, strain aat2, stronger effect = lower value 0.976 | S. cerevisiae deletion strains, locus YLR039C, strain RIC1, stronger effect = lower value 1.05 | S. cerevisiae deletion strains, locus YLR058C, strain SHM2, stronger effect = lower value 1 | S. cerevisiae deletion strains, locus YLR102C, strain apc9, stronger effect = lower value 0.999 | S. cerevisiae deletion strains, locus YLR113W, strain HOG1, stronger effect = lower value 0.99 | S. cerevisiae deletion strains, locus YLR221C, strain rsa3, stronger effect = lower value 1.01 | S. cerevisiae deletion strains, locus YLR258W, strain gsy2, stronger effect = lower value 1.01 | S. cerevisiae deletion strains, locus YLR262C, strain YPT6 (second series), stronger effect = lower value 0.965 | S. cerevisiae deletion strains, locus YLR262C, strain YPT6, stronger effect = lower value 0.979 | S. cerevisiae deletion strains, locus YLR268W, strain sec22, stronger effect = lower value 1.05 | S. cerevisiae deletion strains, locus YLR320W, strain mms22, stronger effect = lower value 0.981 | S. cerevisiae deletion strains, locus YLR330W, strain CHS5, stronger effect = lower value 1.01 | S. cerevisiae deletion strains, locus YLR342W, strain FKS1 (second series), stronger effect = lower value 1.02 | S. cerevisiae deletion strains, locus YLR342W, strain FKS1, stronger effect = lower value 0.968 | S. cerevisiae deletion strains, locus YLR357W, strain rsc2, stronger effect = lower value 0.967 | S. cerevisiae deletion strains, locus YLR370C, strain arc18, stronger effect = lower value 0.999 | S. cerevisiae deletion strains, locus YLR371W, strain rom2, stronger effect = lower value 1.01 | S. cerevisiae deletion strains, locus YLR384C, strain iki3, stronger effect = lower value 0.977 | S. cerevisiae deletion strains, locus YLR418C, strain cdc73, stronger effect = lower value 1 | S. cerevisiae deletion strains, locus YML016C, strain PPZ1, stronger effect = lower value 1 | S. cerevisiae deletion strains, locus YML032C, strain rad52, stronger effect = lower value 1.02 | S. cerevisiae deletion strains, locus YML120C, strain ndi1, stronger effect = lower value 0.98 | S. cerevisiae deletion strains, locus YML124C, strain tub3, stronger effect = lower value 0.998 | S. cerevisiae deletion strains, locus YMR058W, strain fet3, stronger effect = lower value 0.98 | S. cerevisiae deletion strains, locus YMR078C, strain ctf18, stronger effect = lower value 1 | S. cerevisiae deletion strains, locus YMR125W, strain sto1, stronger effect = lower value 0.999 | S. cerevisiae deletion strains, locus YMR129W, stronger effect = lower value 0.993 | S. cerevisiae deletion strains, locus YMR205C, strain PFK2, stronger effect = lower value 0.998 | S. cerevisiae deletion strains, locus YMR223W, strain ubp8, stronger effect = lower value 0.985 | S. cerevisiae deletion strains, locus YMR231W, strain pep5, stronger effect = lower value 0.982 | S. cerevisiae deletion strains, locus YMR307W, strain GAS1, stronger effect = lower value 1.01 | S. cerevisiae deletion strains, locus YNL067W, strain RPL9B, stronger effect = lower value 1 | S. cerevisiae deletion strains, locus YNL071W, strain lat1, stronger effect = lower value 1.01 | S. cerevisiae deletion strains, locus YNL128W, strain TEP1, stronger effect = lower value 1.02 | S. cerevisiae deletion strains, locus YNL153C, strain GIM3, stronger effect = lower value 1 | S. cerevisiae deletion strains, locus YNL175C, strain NOP13, stronger effect = lower value 1 | S. cerevisiae deletion strains, locus YNL183C, strain NPR1, stronger effect = lower value 0.998 | S. cerevisiae deletion strains, locus YNL197C, strain WHI3, stronger effect = lower value 0.995 | S. cerevisiae deletion strains, locus YNL209W, strain ssb2, stronger effect = lower value 1 | S. cerevisiae deletion strains, locus YNL224C, strain SQS1, stronger effect = lower value 0.991 | S. cerevisiae deletion strains, locus YNL233W, strain BNI4, stronger effect = lower value 1.01 | S. cerevisiae deletion strains, locus YNL248C, strain rpa49, stronger effect = lower value 1.01 | S. cerevisiae deletion strains, locus YNL250W, strain rad50, stronger effect = lower value 0.998 | S. cerevisiae deletion strains, locus YNL271C, strain bni1, stronger effect = lower value 1 | S. cerevisiae deletion strains, locus YNL298W, strain CLA4, stronger effect = lower value 0.997 | S. cerevisiae deletion strains, locus YNL307C, strain MCK1, stronger effect = lower value 1.01 | S. cerevisiae deletion strains, locus YNL322C, strain KRE1 (second series), stronger effect = lower value 0.984 | S. cerevisiae deletion strains, locus YNR049C, strain mso1, stronger effect = lower value 0.998 | S. cerevisiae deletion strains, locus YNR052C, strain pop2, stronger effect = lower value 0.99 | S. cerevisiae deletion strains, locus YOL006C, strain TOP1, stronger effect = lower value 0.999 | S. cerevisiae deletion strains, locus YOL012C, strain htz1 1.57 | S. cerevisiae deletion strains, locus YOL147C, strain pex11, stronger effect = lower value 1 | S. cerevisiae deletion strains, locus YOR001W, strain rrp6, stronger effect = lower value 0.983 | S. cerevisiae deletion strains, locus YOR061W, strain CKA2, stronger effect = lower value 1 | S. cerevisiae deletion strains, locus YOR069W, strain VPS5, stronger effect = lower value 1.01 | S. cerevisiae deletion strains, locus YOR070C, strain gyp1, stronger effect = lower value 1 | S. cerevisiae deletion strains, locus YOR080W, strain dia2, stronger effect = lower value 0.978 | S. cerevisiae deletion strains, locus YOR083W, strain WHI5 (second series), stronger effect = lower value 1.02 | S. cerevisiae deletion strains, locus YOR083W, strain WHI5, stronger effect = lower value 0.955 | S. cerevisiae deletion strains, locus YOR106W, strain vam3, stronger effect = lower value 0.992 | S. cerevisiae deletion strains, locus YOR136W, strain idh2, stronger effect = lower value 0.988 | S. cerevisiae deletion strains, locus YOR144C, strain elg1, stronger effect = lower value 1 | S. cerevisiae deletion strains, locus YOR184W, strain ser1, stronger effect = lower value 1 | S. cerevisiae deletion strains, locus YOR231W, strain MKK1, stronger effect = lower value 1 | S. cerevisiae deletion strains, locus YOR265W, strain rbl2, stronger effect = lower value 0.985 | S. cerevisiae deletion strains, locus YOR270C, strain vph1, stronger effect = lower value 1.02 | S. cerevisiae deletion strains, locus YOR290C, strain snf2, stronger effect = lower value 1.02 | S. cerevisiae deletion strains, locus YOR316C, strain cot1, stronger effect = lower value 1.01 | S. cerevisiae deletion strains, locus YPL051W, strain arl3, stronger effect = lower value 0.993 | S. cerevisiae deletion strains, locus YPL055C, strain LGE1, stronger effect = lower value 0.976 and 0.968 | S. cerevisiae deletion strains, locus YPL078C, strain atp4, stronger effect = lower value 0.957 | S. cerevisiae deletion strains, locus YPL106C, strain sse1, stronger effect = lower value 0.97 | S. cerevisiae deletion strains, locus YPL240C, strain hsp82, stronger effect = lower value 0.979 | S. cerevisiae deletion strains, locus YPL241C, strain CIN2, stronger effect = lower value 1.01 | S. cerevisiae deletion strains, locus YPL256C, strain CLN2, stronger effect = lower value 1.02 | S. cerevisiae deletion strains, locus YPR119W, strain clb2, stronger effect = lower value 1.01 | S. cerevisiae deletion strains, locus YPR141C, strain kar3, stronger effect = lower value 0.993 | S. cerevisiae deletion strains, locus YPR163C, strain tif3, stronger effect = lower value 1.01 | S. cerevisiae deletion strains, locus YPR167C, strain met16, stronger effect = lower value 1.01 | S. cerevisiae deletion strains, strain wtn01, stronger effect = lower value 1 | S. cerevisiae strains, strain wild type, stronger effect = lower value 1.01

— PubChem BioAssay AID1159580 (chemical genetic matrix, 2015)
